# In paper PMC4081100, “A DNA-binding-site landscape and regulatory network analysis for NAC transcription factors in Arabidopsis thaliana”:
# Columns and labels:
# Test in all cases: universal protein binding microarray (PBM); transcription factors of Arabidopsis thaliana; high values mean tight binding
# GST-ANAC019 NAC domain = target: T1, GST-ANAC019 NAC domain (Arabidopsis thaliana, UniProt Q9C932 14-162); settings: protein: recombinant; tags: GST; chain copies: 2; dsDNA, one strand shown
# T1 sequence: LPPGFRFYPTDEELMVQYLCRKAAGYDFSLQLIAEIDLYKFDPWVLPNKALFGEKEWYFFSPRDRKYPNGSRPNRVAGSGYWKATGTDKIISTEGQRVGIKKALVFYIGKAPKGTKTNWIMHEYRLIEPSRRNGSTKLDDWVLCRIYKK
# How it was run: (§1)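 Binding is expressed as the normalised enrichment score (E-score). Proteins carrying a GST tag, whether NAC-domain, full-length or DNA-binding-domain forms, were induced in cells, and zinc acetate was added for zinc-finger proteins. After purification on glutathione–Sepharose 4B and quantification by A280 or anti-GST western blot, each was applied in duplicate at 200 to 500 nM final to custom all-10-mer Agilent 4 × 180K arrays made double-stranded by primer extension. Gapped and ungapped 8-mers were scored.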
# GST-ANAC055(1-171) = target: T2, GST-ANAC055(1-171) (Arabidopsis thaliana, UniProt Q9LDY8 1-171); settings: protein: recombinant; tags: GST; chain copies: 2; dsDNA, one strand shown
# T2 sequence: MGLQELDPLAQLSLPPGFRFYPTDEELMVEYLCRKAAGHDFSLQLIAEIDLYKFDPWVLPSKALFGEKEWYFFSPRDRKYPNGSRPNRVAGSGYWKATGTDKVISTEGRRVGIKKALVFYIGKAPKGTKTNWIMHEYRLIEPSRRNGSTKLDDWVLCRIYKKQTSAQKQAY
# How it was run: as §1
# GST-ATAF1 NAC domain = target: T3, GST-ATAF1 NAC domain (Arabidopsis thaliana, UniProt Q39013 7-158); settings: protein: recombinant; tags: GST; chain copies: 2; dsDNA, one strand shown
# T3 sequence: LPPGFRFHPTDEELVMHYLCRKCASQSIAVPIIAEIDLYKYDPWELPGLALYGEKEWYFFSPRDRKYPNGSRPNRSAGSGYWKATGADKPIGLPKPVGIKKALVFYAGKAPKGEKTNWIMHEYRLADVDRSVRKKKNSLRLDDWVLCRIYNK
# How it was run: as §1
# [1] = target: T4, GST-ANAC092(1-285) full length (Arabidopsis thaliana, UniProt Q9FKA0 1-285); settings: protein: recombinant; tags: GST; chain copies: 2; dsDNA, one strand shown
# T4 sequence: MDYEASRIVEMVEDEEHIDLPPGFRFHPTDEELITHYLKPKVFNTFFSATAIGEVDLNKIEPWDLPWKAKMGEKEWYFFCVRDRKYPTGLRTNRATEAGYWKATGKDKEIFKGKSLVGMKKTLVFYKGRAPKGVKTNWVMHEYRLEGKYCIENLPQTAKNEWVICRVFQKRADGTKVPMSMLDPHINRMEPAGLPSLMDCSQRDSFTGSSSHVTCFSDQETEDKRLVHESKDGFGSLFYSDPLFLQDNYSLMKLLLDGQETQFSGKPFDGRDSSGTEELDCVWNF
# How it was run: as §1
# GST-NAP(1-166) = target: T5, GST-NAP(1-166) (Arabidopsis thaliana, UniProt O49255 1-166); settings: protein: recombinant; tags: GST; chain copies: 2; dsDNA, one strand shown
# T5 sequence: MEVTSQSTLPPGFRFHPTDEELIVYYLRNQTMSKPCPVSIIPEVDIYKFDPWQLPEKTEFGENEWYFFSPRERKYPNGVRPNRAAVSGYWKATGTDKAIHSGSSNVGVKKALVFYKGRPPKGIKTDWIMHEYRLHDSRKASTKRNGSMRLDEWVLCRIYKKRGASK
# How it was run: as §1
# GST-VND3 NAC domain = target: T6, GST-VND3 NAC domain (Arabidopsis thaliana, UniProt Q9FH59 12-162); settings: protein: recombinant; tags: GST; chain copies: 2; dsDNA, one strand shown
# T6 sequence: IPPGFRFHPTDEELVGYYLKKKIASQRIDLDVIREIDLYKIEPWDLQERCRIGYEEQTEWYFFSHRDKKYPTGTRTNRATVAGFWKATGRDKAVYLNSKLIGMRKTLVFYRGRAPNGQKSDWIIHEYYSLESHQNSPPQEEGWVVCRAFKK
# How it was run: as §1
# GST-VND7 NAC domain = target: T7, GST-VND7 NAC domain (Arabidopsis thaliana, UniProt Q9C8W9 9-158); settings: protein: recombinant; tags: GST; chain copies: 2; dsDNA, one strand shown
# T7 sequence: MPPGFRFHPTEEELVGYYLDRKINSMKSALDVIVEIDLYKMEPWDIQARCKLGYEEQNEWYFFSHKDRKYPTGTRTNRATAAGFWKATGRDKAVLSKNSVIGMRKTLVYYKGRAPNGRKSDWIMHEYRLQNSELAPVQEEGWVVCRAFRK
# How it was run: as §1
# GST-NTL6(1-168) = GST-NTL6(1-168) (Arabidopsis thaliana, UniProt Q9SCK6 1-168); settings: protein: recombinant; tags: GST; chain copies: 2; dsDNA, one strand shown
# GST-NTL6(1-168), sequence (Q9SCK6 1-168): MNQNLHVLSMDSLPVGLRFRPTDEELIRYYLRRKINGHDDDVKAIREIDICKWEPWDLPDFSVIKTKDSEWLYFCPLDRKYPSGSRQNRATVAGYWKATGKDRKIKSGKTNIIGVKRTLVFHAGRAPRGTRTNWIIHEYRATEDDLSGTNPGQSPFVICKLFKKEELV
# How it was run: as §1
# GST-WRKY1(266-371) = GST-WRKY1(266-371) (Arabidopsis thaliana, UniProt Q9SI37 266-371); settings: protein: recombinant; tags: GST; dsDNA, one strand shown
# GST-WRKY1(266-371), sequence (Q9SI37 266-371): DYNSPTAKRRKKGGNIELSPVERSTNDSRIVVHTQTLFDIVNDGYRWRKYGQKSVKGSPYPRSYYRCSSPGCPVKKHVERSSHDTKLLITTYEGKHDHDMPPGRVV
# How it was run: as §1
# GST-NTL8 NAC domain = target: T8, GST-NTL8 NAC domain (Arabidopsis thaliana, UniProt Q9XIN7 14-156); settings: protein: recombinant; tags: GST; chain copies: 2; dsDNA, one strand shown
# T8 sequence: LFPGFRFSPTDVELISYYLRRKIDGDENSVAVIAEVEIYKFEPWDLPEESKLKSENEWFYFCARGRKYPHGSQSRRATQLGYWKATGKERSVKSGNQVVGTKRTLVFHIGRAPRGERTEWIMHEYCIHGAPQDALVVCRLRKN
# How it was run: as §1
# GST-ANAC092(1-176) = target: T9, GST-ANAC092(1-176) (Arabidopsis thaliana, UniProt Q9FKA0 1-176); settings: protein: recombinant; tags: GST; chain copies: 2; dsDNA, one strand shown
# T9 sequence: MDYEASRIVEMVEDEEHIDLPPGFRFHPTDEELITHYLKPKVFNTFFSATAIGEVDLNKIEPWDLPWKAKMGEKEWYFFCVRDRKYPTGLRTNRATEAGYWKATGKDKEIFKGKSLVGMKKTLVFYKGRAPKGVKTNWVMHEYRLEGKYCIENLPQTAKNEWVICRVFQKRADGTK
# How it was run: as §1
# GST-NST2(1-184) = target: T10, GST-NST2(1-184) (Arabidopsis thaliana, UniProt Q9M274 1-184); settings: protein: recombinant; tags: GST; chain copies: 2; dsDNA, one strand shown
# T10 sequence: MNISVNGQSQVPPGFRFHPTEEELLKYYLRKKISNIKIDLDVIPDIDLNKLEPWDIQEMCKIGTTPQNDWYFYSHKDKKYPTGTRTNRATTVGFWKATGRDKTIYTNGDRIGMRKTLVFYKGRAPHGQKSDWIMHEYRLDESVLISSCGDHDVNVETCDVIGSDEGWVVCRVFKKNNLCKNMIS
# How it was run: as §1
Sequence,binding signal (GST-ANAC019 NAC domain),binding signal (GST-ANAC055(1-171)),binding signal (GST-ATAF1 NAC domain),binding signal [1],binding signal (GST-NAP(1-166)),binding signal (GST-VND3 NAC domain),binding signal (GST-VND7 NAC domain),binding signal (GST-NTL6(1-168)),binding signal (GST-WRKY1(266-371)),binding signal (GST-NTL8 NAC domain),binding signal (GST-ANAC092(1-176)),binding signal (GST-NST2(1-184))
CACGGCTC,0.42 E-score,0.384 E-score,0.336 E-score,0.18 E-score,0.3 E-score,0.337 E-score,0.377 E-score,,,,,
GTCAAATA,,0.0664 E-score,0.141 E-score,,0.0873 E-score,0.0795 E-score,0.139 E-score,0.0593 E-score,0.461 E-score,,,
CTAGTCAA,0.0699 E-score,0.171 E-score,0.148 E-score,0.0883 E-score,,0.166 E-score,0.08 E-score,,0.474 E-score,0.0822 E-score,,
ATTGGTCA,,,,0.105 E-score,,0.0748 E-score,,,0.454 E-score,,0.0884 E-score,
GTTGACAA,,0.127 E-score,0.195 E-score,0.055 E-score,0.116 E-score,0.0521 E-score,0.0726 E-score,,0.446 E-score,,,
TACAGTCA,0.109 E-score,0.0559 E-score,0.107 E-score,0.131 E-score,,0.167 E-score,0.0649 E-score,,0.404 E-score,0.0899 E-score,,
TATGACCA,,,,,,0.117 E-score,,,0.424 E-score,,,
GCACGGTA,0.2 E-score,0.189 E-score,0.134 E-score,0.408 E-score,0.102 E-score,0.124 E-score,0.122 E-score,,,,0.375 E-score,
GTCAATCA,0.0668 E-score,0.0807 E-score,,0.169 E-score,,0.132 E-score,0.114 E-score,,0.435 E-score,0.0888 E-score,,0.0647 E-score
TGACTAAA,0.0691 E-score,,,,,0.0682 E-score,0.0902 E-score,0.0547 E-score,0.42 E-score,,,0.111 E-score
ATGGTCAA,,0.0866 E-score,0.155 E-score,,,0.138 E-score,,0.05 E-score,0.485 E-score,,,0.0826 E-score
AGAGTCAA,0.108 E-score,,,,,0.0953 E-score,0.0931 E-score,,0.48 E-score,,,0.0818 E-score
AGTCAATC,0.0741 E-score,,0.0533 E-score,0.0868 E-score,0.0978 E-score,0.0908 E-score,,0.0768 E-score,0.468 E-score,0.122 E-score,0.0925 E-score,0.0674 E-score
CTATTGAC,,0.0817 E-score,0.0721 E-score,,0.0658 E-score,0.06 E-score,,0.075 E-score,0.451 E-score,,,
AGAGGGAA,,0.0527 E-score,0.0736 E-score,,0.111 E-score,0.0709 E-score,0.0972 E-score,0.178 E-score,,0.447 E-score,0.114 E-score,
TTCGTCAA,,0.0829 E-score,0.106 E-score,0.0695 E-score,,0.0782 E-score,,0.0728 E-score,0.437 E-score,,,0.0662 E-score
AGGGAAAT,0.0765 E-score,,0.112 E-score,0.106 E-score,,0.0592 E-score,,0.0669 E-score,,0.406 E-score,0.137 E-score,0.0566 E-score
AAGGTCAG,,,0.0646 E-score,,,0.0582 E-score,,,0.425 E-score,0.0579 E-score,,
